# Test results reported in publication PMC5540273 (PLoS ONE, 2017).
# System: MAP3K1
# Details: concentration: 1 μM,replicates: in singlicate; n = 1
# 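Note: KINOMEscan kinase panel screen.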
row,Compound,%Inh [%]
1,Cn1ccc2ncnc(Oc3ccc(NC(=O)Nc4cc(C(C)(C)C)on4)c(Cl)c3)c21,18
2,CC(=O)Nc1ccc(-c2cc3ncnc(SCC(=O)O)c3s2)cc1,16
3,CN(c1ccccc1CNc1nc(Nc2ccc3c(c2)CC(=O)N3)ncc1C(F)(F)F)S(C)(=O)=O,0
4,FC(F)(F)c1cc(Br)cc(Nc2nccc(-c3cnn4ncccc34)n2)c1 [GW810578],3
5,O=C1NCCc2[nH]c(-c3ccncc3)cc21,5
6,O=C(Nc1cccc(C(F)(F)F)c1)c1cccc(Oc2ccc3nccn3n2)c1,21
7,Cc1ccc(CC(=O)N2CCc3cc(-c4cn(C)c5ncnc(N)c45)ccc32)cc1 [GSK2634758],10
8,COC(=O)c1cccc(NC(=O)NC2CCN(c3ccnc(NCc4ccc(F)cc4)n3)CC2)c1 [GSK1379860],24
9,Cn1ccc2ncnc(Oc3ccc(NC(=O)Nc4ccnc(C(F)(F)F)c4)c(Cl)c3)c21,0
10,O=C(NOCC1CC1)c1cc(Br)c(F)c(F)c1Nc1ccc(I)cc1Cl,0
11,COc1ccc(Nc2nccc(N3CCC(NC(=O)c4cccc(C#N)c4)C3)n2)cc1 (centres unmarked) [GSK1379730],1
12,COc1cccc(C2=C(Nc3cccc(Cl)c3)C(=O)NC2=O)c1 [SB-341556],28
13,Cc1n[nH]c2cc(Nc3ccnc(Nc4cccc(CN5CCOCC5)c4)n3)ccc12 [GW682569],29
14,C[C@@H]1CNc2c(sc3ccc4nc(-c5ccncc5)ccc4c23)C(=O)N1,0
15,C[C@@H]1CCN(C(=O)N2CCCC2)C[C@@H]1N(C)c1ncnc2[nH]ccc12,36
16,Cl.c1ccc(Oc2ccc(Nc3ccnc4cc(-c5ccc(CN6CCNCC6)o5)ccc34)cc2)nc1 [GW567142],1
17,COc1cc2c(Nc3ccc(NC(=O)c4ccccc4)cc3)ncnc2cc1OCCCN1CCOCC1 [GSK301329],9
18,c1ccc(Oc2ccc(Nc3ccnc4ccc(-c5ccccn5)cc34)cc2)cc1 [GW407034],14
19,COc1cc2ncn(-c3cc(OCC4CCCCC4)c(C(N)=O)s3)c2cc1OC [GSK204559],30

row,Compound,%Inh [%]
1,C[C@@H]1CNc2c(sc3ccc4nc(-c5ccc(O)cc5)ccc4c23)C(=O)N1,0
2,NC(=O)c1ccc(-c2cc3ncnc(SCC(=O)O)c3s2)cc1,0
3,CS(=O)(=O)Nc1ccc(-c2ccnc3[nH]ccc23)cc1 [GSK993273],18
4,N#Cc1cccc(C(=O)NC2CCN(c3ccnc(Nc4ccc(F)cc4)n3)C2)c1 (centres unmarked) [GSK1379708],1
5,CS(=O)(=O)c1cccc(CNc2nc(Nc3ccc4c(c3)[C@@H]3C[C@@H]4CNC3=O)ncc2C(F)(F)F)c1,0
6,COc1cc(Nc2nccc(N3CCC(NC(=O)c4cccc(C#N)c4)C3)n2)cc(OC)c1OC (centres unmarked) [GSK1379751],2
7,CN1CCN(CCCNc2nccc(-c3c(-c4ccc(F)cc4)nn4cc(C(N)=O)ccc34)n2)CC1 [GW622475],24
8,COc1cccc(OC)c1C(=O)Nc1cccc(-c2nn3ccccc3c2-c2ccnc(Nc3cccc(F)c3)n2)c1 [GSK361065],0
9,CCOC(=O)N1CCC(n2cnc(-c3ccc(F)cc3)c2-c2ccnc(N)n2)CC1 [SB-219952],29
10,COC(=O)Nc1nc2cc(Oc3ccc(NC(=O)Nc4cc(C(F)(F)F)ccc4Cl)cc3)ccc2[nH]1.Cl [GW697465],14
11,CS(=O)c1ccc(-c2coc3ccc(-c4n[nH]c(=O)o4)cc23)cc1 (centres unmarked),0
12,Cn1ccc2ncnc(Oc3ccc(NC(=O)Nc4cncc(C(F)(F)F)c4)c(Cl)c3)c21,0
13,Nc1nccc(-c2ccc3c(N)n[nH]c3c2)n1 [GSK1034945],20
14,NC(=O)Nc1sc(-c2ccc(F)cc2)cc1C(N)=O [GW789449],10
15,CN1CCN(CCNc2nc3cc(Oc4ccc(NC(=O)Nc5cc(C(F)(F)F)ccc5F)cc4)ccc3[nH]2)CC1.Cl.Cl [GW768504],0
16,Cl.Nc1n[nH]c2cc(-c3ccccn3)ccc12 [GSK2189892],0
17,CCn1c(-c2nonc2N)nc2cncc(CNC3CCNCC3)c21.Cl [SB-747651],6
18,Cn1ccc2ncnc(Oc3ccc(NC(=O)Nc4cccc(C(F)(F)F)c4)c(Cl)c3)c21,0

# System: MAP3K2
# Details: concentration: 1 μM,replicates: in singlicate; n = 1
row,Compound,%Inh [%]
1,Cn1ccc2ncnc(Oc3ccc(NC(=O)Nc4cc(C(C)(C)C)on4)c(Cl)c3)c21,9
2,CC(=O)Nc1ccc(-c2cc3ncnc(SCC(=O)O)c3s2)cc1,5
3,CN(c1ccccc1CNc1nc(Nc2ccc3c(c2)CC(=O)N3)ncc1C(F)(F)F)S(C)(=O)=O,61
4,FC(F)(F)c1cc(Br)cc(Nc2nccc(-c3cnn4ncccc34)n2)c1 [GW810578],14
5,O=C1NCCc2[nH]c(-c3ccncc3)cc21,0
6,O=C(Nc1cccc(C(F)(F)F)c1)c1cccc(Oc2ccc3nccn3n2)c1,19
7,Cc1ccc(CC(=O)N2CCc3cc(-c4cn(C)c5ncnc(N)c45)ccc32)cc1 [GSK2634758],55
8,COC(=O)c1cccc(NC(=O)NC2CCN(c3ccnc(NCc4ccc(F)cc4)n3)CC2)c1 [GSK1379860],8
9,Cn1ccc2ncnc(Oc3ccc(NC(=O)Nc4ccnc(C(F)(F)F)c4)c(Cl)c3)c21,0
10,O=C(NOCC1CC1)c1cc(Br)c(F)c(F)c1Nc1ccc(I)cc1Cl,0
11,COc1ccc(Nc2nccc(N3CCC(NC(=O)c4cccc(C#N)c4)C3)n2)cc1 (centres unmarked) [GSK1379730],0
12,COc1cccc(C2=C(Nc3cccc(Cl)c3)C(=O)NC2=O)c1 [SB-341556],17
13,Cc1n[nH]c2cc(Nc3ccnc(Nc4cccc(CN5CCOCC5)c4)n3)ccc12 [GW682569],8
14,C[C@@H]1CNc2c(sc3ccc4nc(-c5ccncc5)ccc4c23)C(=O)N1,0
15,C[C@@H]1CCN(C(=O)N2CCCC2)C[C@@H]1N(C)c1ncnc2[nH]ccc12,17
16,Cl.c1ccc(Oc2ccc(Nc3ccnc4cc(-c5ccc(CN6CCNCC6)o5)ccc34)cc2)nc1 [GW567142],0
17,COc1cc2c(Nc3ccc(NC(=O)c4ccccc4)cc3)ncnc2cc1OCCCN1CCOCC1 [GSK301329],11
18,c1ccc(Oc2ccc(Nc3ccnc4ccc(-c5ccccn5)cc34)cc2)cc1 [GW407034],14
19,COc1cc2ncn(-c3cc(OCC4CCCCC4)c(C(N)=O)s3)c2cc1OC [GSK204559],0

row,Compound,%Inh [%]
1,C[C@@H]1CNc2c(sc3ccc4nc(-c5ccc(O)cc5)ccc4c23)C(=O)N1,12
2,NC(=O)c1ccc(-c2cc3ncnc(SCC(=O)O)c3s2)cc1,0
3,CS(=O)(=O)Nc1ccc(-c2ccnc3[nH]ccc23)cc1 [GSK993273],58
4,N#Cc1cccc(C(=O)NC2CCN(c3ccnc(Nc4ccc(F)cc4)n3)C2)c1 (centres unmarked) [GSK1379708],11
5,CS(=O)(=O)c1cccc(CNc2nc(Nc3ccc4c(c3)[C@@H]3C[C@@H]4CNC3=O)ncc2C(F)(F)F)c1,65
6,COc1cc(Nc2nccc(N3CCC(NC(=O)c4cccc(C#N)c4)C3)n2)cc(OC)c1OC (centres unmarked) [GSK1379751],19
7,CN1CCN(CCCNc2nccc(-c3c(-c4ccc(F)cc4)nn4cc(C(N)=O)ccc34)n2)CC1 [GW622475],0
8,COc1cccc(OC)c1C(=O)Nc1cccc(-c2nn3ccccc3c2-c2ccnc(Nc3cccc(F)c3)n2)c1 [GSK361065],7
9,CCOC(=O)N1CCC(n2cnc(-c3ccc(F)cc3)c2-c2ccnc(N)n2)CC1 [SB-219952],6
10,COC(=O)Nc1nc2cc(Oc3ccc(NC(=O)Nc4cc(C(F)(F)F)ccc4Cl)cc3)ccc2[nH]1.Cl [GW697465],0
11,CS(=O)c1ccc(-c2coc3ccc(-c4n[nH]c(=O)o4)cc23)cc1 (centres unmarked),0
12,Cn1ccc2ncnc(Oc3ccc(NC(=O)Nc4cncc(C(F)(F)F)c4)c(Cl)c3)c21,0
13,Nc1nccc(-c2ccc3c(N)n[nH]c3c2)n1 [GSK1034945],10
14,NC(=O)Nc1sc(-c2ccc(F)cc2)cc1C(N)=O [GW789449],85
15,CN1CCN(CCNc2nc3cc(Oc4ccc(NC(=O)Nc5cc(C(F)(F)F)ccc5F)cc4)ccc3[nH]2)CC1.Cl.Cl [GW768504],0
16,Cl.Nc1n[nH]c2cc(-c3ccccn3)ccc12 [GSK2189892],0
17,CCn1c(-c2nonc2N)nc2cncc(CNC3CCNCC3)c21.Cl [SB-747651],13
18,Cn1ccc2ncnc(Oc3ccc(NC(=O)Nc4cccc(C(F)(F)F)c4)c(Cl)c3)c21,6
